Assay outcomes deposited in PubChem by several laboratories.
The list is not random: actives were taken first. Their share in the collection is about 10%.
Lmaj promast: Leishmania major promastigote growth inhibition; Leishmania major promastigotes, resazurin fluorescence viability; inhibition, % at 10 µM; 200,000 compounds, 9% hits; AID 1063; in the data active = inhibition above about 50%;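 also: promastigotes grown with compound for 44 hours at 28 °C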
HCT116 bCat-KO: beta-catenin-lacking colon tumor cell growth suppression; HCT116 beta-catenin knockout viability, CellTiter-Glo, 60 h; stronger effect = lower value; 140,000 compounds, 1.5% hits; viability, % at 10 µM;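 active = viability at or under a set limit, the compound median less 4 SD, cut at about 6% in these data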;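 also: 0% = Hyamine 1622 control at 20 µM and 100% = untreated cell control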
p97 inhibitor: blocks human p97 ATPase activity; P55072; recombinant p97 ATPase, Kinase-Glo ATP luminescence, 3 h; inhibition, % at 8 µM; 220,000 compounds, 0.42% hits; in the data active = inhibition above about 15%;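 also: 0% = DMSO vehicle and 100% = wells lacking enzyme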
Target sequence (P55072 whole entry, looked up): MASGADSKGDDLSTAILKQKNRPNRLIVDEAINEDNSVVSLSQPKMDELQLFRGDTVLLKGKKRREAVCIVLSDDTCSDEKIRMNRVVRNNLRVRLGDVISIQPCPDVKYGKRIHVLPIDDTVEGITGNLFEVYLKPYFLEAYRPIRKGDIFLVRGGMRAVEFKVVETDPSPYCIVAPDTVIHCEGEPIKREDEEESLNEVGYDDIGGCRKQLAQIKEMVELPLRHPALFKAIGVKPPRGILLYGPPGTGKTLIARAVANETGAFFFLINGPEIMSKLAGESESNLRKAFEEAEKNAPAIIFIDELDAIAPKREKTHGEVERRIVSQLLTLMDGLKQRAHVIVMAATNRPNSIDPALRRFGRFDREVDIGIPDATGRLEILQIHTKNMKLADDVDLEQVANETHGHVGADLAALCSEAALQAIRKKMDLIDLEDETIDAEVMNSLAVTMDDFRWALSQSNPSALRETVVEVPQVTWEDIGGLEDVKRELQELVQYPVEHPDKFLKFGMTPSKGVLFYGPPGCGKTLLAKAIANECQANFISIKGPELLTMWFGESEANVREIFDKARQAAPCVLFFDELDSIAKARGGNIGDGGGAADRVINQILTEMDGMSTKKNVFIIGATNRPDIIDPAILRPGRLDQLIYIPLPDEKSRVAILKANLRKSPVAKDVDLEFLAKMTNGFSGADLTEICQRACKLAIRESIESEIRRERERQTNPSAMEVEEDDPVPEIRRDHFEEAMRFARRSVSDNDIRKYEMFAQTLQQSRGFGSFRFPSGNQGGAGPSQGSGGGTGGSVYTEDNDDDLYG
ROMK primary: modulators of human ROMK potassium channel; Tet-inducible ROMK, thallium flux fluorescence; actives lie on both sides; 130,000 compounds, 2% hits; B-score at 10 µM; P48048;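 active = signal ratio slope over the read window, or its plate-corrected B-score, at least 3 SD from the plate mean, either direction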;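 also: B-score of the F/F0 ratio slope over 7 to 12 s after thallium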
INS promoter inh: TRM-6 insulin promoter activity inhibition | TRM-6 cells (human fetal islet line), insulin promoter-eGFP reporter, imaging; reporter expression induced with tamoxifen | inhibition, % at 2 µM | 130,000 compounds, 0.9% hits;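 active = inhibition above the mean plus 3 SD, with well images judged a real hit on visual review, cut at about 60% in these data, passing the limit was not always enough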
PTEN del growth: suppresses growth of cells with PTEN deletion; HCT116 PTEN-null viability, CellTiter-Glo, 60 h; stronger effect = lower value; viability, % at 10 µM; 140,000 compounds, 1.2% hits; AID 827;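 active = viability at or below a set limit, 4 SD under the median of all tested compounds, cut at about 3.7% in these data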;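 also: PTEN knockout HCT116 line with beta catenin targeted HCT116 as companion control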
An asterisk follows results filed as active; i = inactive; nt = not tested or not shown.

SMILES | Lmaj promast | HCT116 bCat-KO | p97 inhibitor | ROMK primary | INS promoter inh | PTEN del growth
Cc1ccc(OCCOCCNC(C)(C)C)c([N+](=O)[O-])c1 | 92* | 96 | 2 | -0.59 | 5 | 98
CC(C)C(=O)Nc1nnc(CSCc2ccccc2F)s1 | 91* | 100 | 0 | -0.11 | 19 | 103
CCOC(=O)C1CCCN(C(=S)NC2CCCC2)C1 (stereo unspecified) | -5 | nt | -9 | 2.6 | nt | nt
CC[N+](CC)(CC#Cc1ccccc1)CC#Cc1ccccc1 | nt | nt | 1 | nt | nt | nt
O=S(=O)(NC1c2cccc3cccc(c23)C1N1CCNCC1)c1ccc(Cl)cc1 (stereo unspecified) | 100* | nt | 5 | -1.4 | 13 | nt
CC(C)OC(=O)c1cc2c(ccn2C)n1CC(=O)N(Cc1ccccc1)c1ccc(F)cc1 | 99* | 67 | -5 | -0.53 | -14 | 66
O=C(CCNc1ccc(Cc2ccncc2)cc1)c1cccc([N+](=O)[O-])c1 | 95* | nt | 2 | -0.58 | nt | nt
CCC(Oc1ccccc1)C(=O)Nc1ccc(-c2nnc(-c3ccco3)o2)cc1 (stereo unspecified) | 94* | 103 | -1 | nt | 67 | 84
O=C(CO)N/N=C/c1cccc(Cl)c1Cl | -8 | 91 | 4 | 0.019 | 40 | 100
Cc1cccc2c(=O)cc(C)n(Cc3ccccc3)c12 | 59* | 86 | -2 | 0.099 | -19 | 92
COc1ccc(-c2nc(CN3CCCCC3c3nccn3C)c(C)o2)c(C)c1C (stereo unspecified) | 97* | nt | -9 | -0.78 | -52 | nt
Cc1ccccc1Nc1nc(NCc2ccco2)c2ccccc2n1 | 100* | nt | 5 | -0.16 | nt | nt
CC1(C)Cc2cccc(OCC(O)CN3CCN(c4ccccn4)CC3)c2O1 (stereo unspecified) | 85* | 89 | -2 | -0.2 | -16 | 84
COCCNC(=S)N=Nc1c(O)[nH]c2ccc([N+](=O)[O-])cc12 | nt | nt | 5 | nt | nt | nt
CN(C)c1ccc2c(c1)Sc1cc(N(C)C)ccc1N2C(=O)c1ccccc1 | nt | nt | 11 | nt | nt | nt
CCN(CC)CCCn1c(=S)[nH]c2ccccc2c1=O | 1 | 88 | 7 | nt | nt | 108
O=c1c2c(nc3cc(-c4ccc(Cl)cc4)[nH]n13)CCS2 | -4 | 91 | 0 | nt | nt | 85
O=C(c1cc([N+](=O)[O-])ccc1N1CCCCC1)N1CCc2ccccc21 | 27 | 12 | 1 | nt | nt | 13
COc1cccc(Nc2nnc(SCC3CCCCO3)s2)c1 (stereo unspecified) | 18 | nt | -10 | 0.067 | 22 | nt
COC(=O)Cc1ccc(NC(=S)NC2CC2)cc1 | nt | nt | 2 | nt | nt | nt
Cc1ccc2c(Cn3cc(C(F)(F)F)cc(Cl)c3=O)cc(=O)oc2c1 | 52* | 96 | 8 | nt | -11 | 95
COc1ccc(CN2CCN(C(=O)CC(C)C)CC2)cc1OC | -4 | 96 | 0 | nt | -13 | 98
O=C1CC(N2CCN(Cc3ccc4c(c3)OCO4)CC2)C(=O)N1CCc1ccccc1 (stereo unspecified) | 87* | 66 | -1 | 0.46 | -79 | 72
O=C(CCS(=O)(=O)Cc1ccccc1)NCC1CCCO1 (stereo unspecified) | -5 | 97 | -7 | nt | -305 | 110
COc1cc(C(=O)NCC(=O)OCCN2C(=O)c3ccccc3C2=O)cc(OC)c1OC | 7 | nt | 5 | -0.77 | nt | nt
SMILES | Lmaj promast | HCT116 bCat-KO | p97 inhibitor | ROMK primary | INS promoter inh | PTEN del growth
Cc1ccc(CNC(=O)CNC(=S)N(Cc2ccccc2)Cc2cccnc2)cc1 | 97* | nt | 1 | -0.42 | -17 | nt
COc1ccc(C)cc1S(=O)(=O)Nc1cccc(Cl)c1 | 99* | 87 | -2 | nt | 18 | 90
O=C(Nc1ccccc1-c1nc2ccccc2[nH]1)c1sc2ccccc2c1Cl | 46 | 4.0* | 6 | -0.57 | -36 | 1.9*
Cc1ccc(NC(=O)C2=C(O)CCn3c2nc2ccccc23)cc1 | 57* | 50 | 0 | nt | 21 | 51
O=C(COc1ccccc1-c1ccccc1)NN=C1CCCC1 | -1 | nt | 2 | 0.062 | nt | nt
Cc1ccc2nc(C)cc(C(=O)N3CCCC(CO)(Cc4ccccc4C)C3)c2c1 (stereo unspecified) | 61* | nt | -8 | 1.8 | -61 | nt
CCOC(=O)c1c(C)oc2c1cc(O)c1ccccc12 | -7 | 90 | 4 | nt | 55 | 85
O=C(CSc1ncc(C(F)(F)F)cc1Cl)N1CCN(S(=O)(=O)c2ccc(Cl)cc2)CC1 | 90* | 43 | 0 | -0.93 | -43 | 36
COc1ccc(OC)c(NC(=O)COC(=O)CSc2ccc(Cl)cc2)c1 | -5 | 98 | 0 | 0.032 | 40 | 94
COC(=O)CNc1c(-c2ccccc2)nc2ccc(Br)cn12 | 6 | 99 | -7 | -0.94 | -14 | 99
CCCCN(CC)Cc1ccc(CNC(=O)Nc2ccc(F)cc2)o1 | 98* | 18 | -1 | -0.75 | -74 | 30
O=C(CN1CCN(Cc2ccccc2Cl)C1=O)NCCCN1CCOCC1 | nt | nt | 0 | 0.81 | nt | nt
O=C(Nc1ccc(N=Nc2ccccc2)c(NC(=O)C2CCCO2)c1)C1CCCO1 (stereo unspecified) | 26 | 61 | 2 | nt | -21 | 48
O=C(Cc1ccccc1)NC(c1ccco1)c1c(O)ccc2ccccc12 (stereo unspecified) | 22 | nt | 9 | -1.5 | -29 | nt
Cc1ccc(S(=O)(=O)N2CCN(CC(=O)NC3CCCc4ccccc43)CC2)c(C)c1 (stereo unspecified) | 13 | 79 | -8 | -2.7 | 0 | 82
CN1CCC(OC(=O)c2ccc(Cl)cc2Cl)CC1 | 96* | nt | 3 | -0.34 | nt | nt
Cc1cc(C(=O)CSc2nnc(-c3cccnc3)n2-c2ccccc2F)c(C)n1CC1CCCO1 (stereo unspecified) | -7 | 100 | 0 | -0.052 | -91 | 105
CCOC(=O)c1ccc(-c2cc(C)no2)[nH]1 | -5 | 79 | -5 | nt | -38 | 80
CCc1ccc(/C=C2/C(=O)N(CC)C(=S)N2C)s1 | 0 | 93 | -5 | 0.39 | 69* | 85
CCc1ccc2c(Cl)c(C(=O)N/N=C/c3c[nH]c4ccccc34)sc2c1 | 42 | 65 | 4 | -0.28 | nt | 72
Cc1ccnc(NC(=O)C2CCN(S(=O)(=O)c3cccc4nonc34)CC2)c1 | 99* | 88 | -3 | nt | nt | 88
COc1ccc(NC(=O)CSc2nc3c(c(=O)n2-c2ccc(F)cc2)SCC3)cc1 | 9 | 82 | 1 | nt | nt | 99
Cc1ccc(NC(=O)COC(=O)Cn2nc(C)c([N+](=O)[O-])c2C)c([N+](=O)[O-])c1 | 36 | 98 | -5 | nt | -6 | 91
O=C(/C=C/c1ccco1)Oc1cc(Br)cc(/C=N/NC(=O)c2ccccc2O)c1 | 99* | 8 | 5 | 0.046 | -4 | 7
CCOc1ccc(-c2nnc(-c3ccncc3)o2)cc1OCC | 78* | nt | 3 | -0.0051 | -25 | nt
SMILES | Lmaj promast | HCT116 bCat-KO | p97 inhibitor | ROMK primary | INS promoter inh | PTEN del growth
Clc1cc(Br)ccc1OCCN1CCOCC1 | 93* | 95 | 1 | -0.71 | -30 | 92
COc1ccc(C2CC(=O)c3cnc(N4CCN(Cc5ccccc5)CC4)nc3C2)cc1 (stereo unspecified) | -3 | 83 | -10 | nt | -24 | 83
c1ccc(C2c3c(ccc4ccccc34)Oc3ncn4nc(-c5ccco5)nc4c32)cc1 (stereo unspecified) | 47 | 69 | 4 | nt | 39 | 67
O=C1CCN=C(Nc2ccc(F)cc2)N1Cc1ccccc1 | 72* | 96 | -9 | 0.01 | -25 | 92
CCN1CCN(S(=O)(=O)c2ccc(OC)c(Br)c2)CC1 | 84* | 103 | 6 | nt | 26 | 100
O=[N+]([O-])c1ccc(-c2cnc(SC(c3ccccc3)c3ccccc3)[nH]2)cc1 | 32 | 3.9* | -2 | nt | nt | 23
